Results from PubChem BioAssay (EPA / NIEHS).
Where “and” joins values, the source holds several entries; their conditions need not be identical. Identical values can stand only once. Some structures have more than one record in an assay (separate samples or runs), and their calls can disagree. Calls of active or inactive are those of the source. How the source made its calls: active means hit-call score of the fitted dose curve at least 0.9, where 1 is the maximum; inactive means score below 0.9.

How the values were obtained:
[1] = ATG_ISRE_CIS: Attagene CIS-FACTORIAL HepG2 Assay for human Interferon Regulatory Factor 1 (IRF1) binding to an Interferon-Stimulated Response Element (ISRE) (AID 2282948); details: HepG2 ISRE cis-reporter (Attagene), mRNA transcription readout; actives raise or lower the signal
Summary of the method: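 Transfected HepG2 (multiple reporter transcription units, cis elements) dosed 24 h. RNA → oligo(dT) RT → PCR → 6-FAM primer extension → HpaI → CE. DMSO = negative control/baseline.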

[2] = ATG_M_32_CIS: Attagene CIS-FACTORIAL HepG2 Assay for M32 Transcription Factor (Internal Marker) (AID 2282949); details: HepG2 Attagene cis-factorial M32 reporter, mRNA; actives raise or lower the signal;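 further: background control marker of the multiplexed CIS panel rather than a real target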
Summary of the method: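 Fluorescent capillary electrophoresis peaks of HpaI-digested, FAM-labelled RT-PCR reporter products give the signal. Source: transiently transfected human liver HepG2 cells, 24 h after chemical dosing; bidirectional fitting against DMSO.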

[3] = ATG_M_06_CIS: Attagene CIS-FACTORIAL HepG2 Assay for M06 Transcription Factor (Internal Marker) (AID 2282950); details: HepG2 Attagene CIS-FACTORIAL M06 internal marker reporter; actives raise or lower the signal
Summary of the method: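 Terse: HepG2, transient MRTU transfection (FuGene 6), 24 h dosing; total RNA, oligo(dT) RT, PCR, FAM label, HpaI cut, capillary electrophoresis; bidirectional fit vs DMSO baseline; background-control endpoint.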

[4] = target: Hypoxia-inducible factor 1-alpha (Homo sapiens) (UniProt Q16665); assay: ATG_HIF1a_CIS: Attagene CIS-FACTORIAL HepG2 Assay for human Hypoxia Inducible Factor 1 (HIF1A) (AID 2282951); details: HepG2 Attagene cis-factorial HIF1a reporter transcription; actives raise or lower the signal
Sequence of Hypoxia-inducible factor 1-alpha (Homo sapiens) (Q16665 whole entry, looked up): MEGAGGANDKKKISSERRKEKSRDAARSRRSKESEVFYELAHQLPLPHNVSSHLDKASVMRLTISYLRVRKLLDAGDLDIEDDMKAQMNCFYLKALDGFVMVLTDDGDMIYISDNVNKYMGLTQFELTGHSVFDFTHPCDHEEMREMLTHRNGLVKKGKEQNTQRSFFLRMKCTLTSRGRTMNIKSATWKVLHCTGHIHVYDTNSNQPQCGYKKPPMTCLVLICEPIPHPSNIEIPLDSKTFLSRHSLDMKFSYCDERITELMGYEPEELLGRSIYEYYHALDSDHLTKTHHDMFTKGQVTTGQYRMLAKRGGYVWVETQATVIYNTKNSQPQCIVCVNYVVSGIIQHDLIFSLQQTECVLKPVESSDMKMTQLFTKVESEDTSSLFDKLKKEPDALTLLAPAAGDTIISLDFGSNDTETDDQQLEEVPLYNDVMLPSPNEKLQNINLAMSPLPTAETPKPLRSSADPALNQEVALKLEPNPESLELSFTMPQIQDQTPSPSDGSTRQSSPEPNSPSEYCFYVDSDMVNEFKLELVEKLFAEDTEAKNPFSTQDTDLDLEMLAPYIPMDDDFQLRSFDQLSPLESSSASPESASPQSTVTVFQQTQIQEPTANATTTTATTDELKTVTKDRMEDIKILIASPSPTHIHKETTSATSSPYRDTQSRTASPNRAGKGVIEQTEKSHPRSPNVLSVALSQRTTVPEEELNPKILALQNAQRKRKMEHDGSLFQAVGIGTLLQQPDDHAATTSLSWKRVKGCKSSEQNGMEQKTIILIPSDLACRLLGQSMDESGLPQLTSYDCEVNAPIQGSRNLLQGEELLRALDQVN
Summary of the method: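 Cis-element reporter constructs were transiently transfected into HepG2 cells, which were treated for 24 h; reporter RNA was reverse-transcribed, amplified, labelled and resolved by capillary electrophoresis.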

[5] = target: Hepatocyte nuclear factor 6 (Homo sapiens) (UniProt Q9UBC0); assay: ATG_HNF6_CIS: Attagene CIS-FACTORIAL HepG2 Assay for human Hepatocyte Nuclear Factor 6 (HNF6) (AID 2282952); details: HepG2 Attagene cis-factorial HNF6 reporter transcription; actives raise or lower the signal
Sequence of Hepatocyte nuclear factor 6 (Homo sapiens) (Q9UBC0 whole entry, looked up): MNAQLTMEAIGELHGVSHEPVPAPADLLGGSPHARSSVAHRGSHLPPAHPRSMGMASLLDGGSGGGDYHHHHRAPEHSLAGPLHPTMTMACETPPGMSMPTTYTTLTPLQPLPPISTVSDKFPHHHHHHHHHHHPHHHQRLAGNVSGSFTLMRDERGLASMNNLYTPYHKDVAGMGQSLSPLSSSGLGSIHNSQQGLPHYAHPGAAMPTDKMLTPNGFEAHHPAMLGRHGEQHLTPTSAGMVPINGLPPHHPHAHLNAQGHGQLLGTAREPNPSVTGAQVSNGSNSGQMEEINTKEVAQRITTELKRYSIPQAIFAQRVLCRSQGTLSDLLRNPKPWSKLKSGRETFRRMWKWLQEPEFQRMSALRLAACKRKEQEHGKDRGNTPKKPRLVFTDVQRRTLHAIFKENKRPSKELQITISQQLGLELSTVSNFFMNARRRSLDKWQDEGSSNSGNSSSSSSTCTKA
Summary of the method: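 Multiplexed mRNA reporter assay in transfected HepG2; 24 h dosing; RT-PCR plus capillary electrophoresis fluorescence; DMSO-referenced bidirectional curve fitting.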

[6] = target: Heat shock factor protein 1 (Homo sapiens) (UniProt Q00613); assay: ATG_HSE_CIS: Attagene CIS-FACTORIAL HepG2 Assay for human Heat Shock Transcription Factor 1 (HSE) (AID 2282953); details: HepG2 HSE cis-reporter, Attagene RNA transcription; actives raise or lower the signal
Sequence of Heat shock factor protein 1 (Homo sapiens) (Q00613 whole entry, looked up, the tested form may be a part): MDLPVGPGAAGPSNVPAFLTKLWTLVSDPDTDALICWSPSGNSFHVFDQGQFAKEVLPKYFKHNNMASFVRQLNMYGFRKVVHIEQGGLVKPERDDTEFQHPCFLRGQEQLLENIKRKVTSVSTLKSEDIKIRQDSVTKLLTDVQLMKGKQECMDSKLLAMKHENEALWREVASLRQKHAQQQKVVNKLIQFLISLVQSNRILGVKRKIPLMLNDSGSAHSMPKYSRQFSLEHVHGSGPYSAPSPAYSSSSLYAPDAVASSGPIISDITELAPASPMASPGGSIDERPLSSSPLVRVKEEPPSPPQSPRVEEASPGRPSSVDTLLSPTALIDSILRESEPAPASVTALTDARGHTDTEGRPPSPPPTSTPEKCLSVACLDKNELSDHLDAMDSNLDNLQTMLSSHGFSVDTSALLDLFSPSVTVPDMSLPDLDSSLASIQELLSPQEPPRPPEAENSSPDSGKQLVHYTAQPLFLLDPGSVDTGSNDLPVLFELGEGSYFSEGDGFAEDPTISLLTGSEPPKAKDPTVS
Summary of the method: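 Read-out: fluorescence of reporter-specific RT-PCR fragments separated by capillary electrophoresis. HepG2 carrying transfected cis-element reporter units; 24 h dosing; activity fitted in both directions relative to DMSO baseline.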

[7] = ATG_MRE_CIS: Attagene CIS-FACTORIAL HepG2 Assay for human Metal Responsive Element (MRE) (AID 2282954); details: HepG2 MRE cis-reporter transcription, Attagene multiplex; actives raise or lower the signal
Summary of the method: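 HepG2 cells transiently transfected with cis-element-driven reporter units; mRNA measured 24 h after dosing. Reporter transcripts quantified by RT-PCR, FAM labelling, HpaI digestion and capillary electrophoresis; bidirectional fit versus DMSO.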

[8] = ATG_PBREM_CIS: Attagene CIS-FACTORIAL HepG2 Assay for human Phenobarbital-responsive Enhancer Module (PBREM) (AID 2282955); details: HepG2 PBREM cis-reporter, Attagene multiplexed transcription; actives raise or lower the signal
Summary of the method: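 Multiplexed cis-reporter readout in human hepatoma HepG2 cells; PBREM-regulated transcript quantified after 24 h exposure by fluorescent RT-PCR fragment analysis. Signal changes up or down fitted relative to DMSO.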

[9] = target: Paired box protein Pax-6 (Homo sapiens) (UniProt P26367); assay: ATG_Pax6_CIS: Attagene CIS-FACTORIAL HepG2 Assay for human Paired Box 6 (PAX6) (AID 2282956); details: HepG2 CIS-FACTORIAL PAX6 reporter transcription, RNA readout; actives raise or lower the signal
Sequence of Paired box protein Pax-6 (Homo sapiens) (P26367 whole entry, looked up): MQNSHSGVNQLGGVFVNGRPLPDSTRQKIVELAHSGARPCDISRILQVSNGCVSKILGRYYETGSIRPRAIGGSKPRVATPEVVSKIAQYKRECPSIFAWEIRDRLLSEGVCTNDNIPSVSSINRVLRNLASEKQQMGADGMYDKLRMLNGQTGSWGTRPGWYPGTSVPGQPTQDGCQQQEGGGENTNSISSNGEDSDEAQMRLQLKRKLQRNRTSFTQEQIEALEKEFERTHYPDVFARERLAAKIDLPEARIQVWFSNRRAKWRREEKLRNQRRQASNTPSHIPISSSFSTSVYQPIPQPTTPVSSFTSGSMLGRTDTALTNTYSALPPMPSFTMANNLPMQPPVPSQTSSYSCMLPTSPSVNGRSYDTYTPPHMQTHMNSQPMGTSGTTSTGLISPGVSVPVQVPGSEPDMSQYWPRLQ
Summary of the method: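 Transient MRTU transfection of HepG2 → compound exposure 24 h → TriZol RNA, oligo(dT) RT → PCR, 6-FAM primer extension, HpaI cut → capillary electrophoresis; activity fitted both directions against DMSO.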

[10] = ATG_PXRE_CIS: Attagene CIS-FACTORIAL HepG2 Assay for human Pregnane X Receptor Element (PXRE) (AID 2282957); details: HepG2 Attagene CIS-FACTORIAL PXRE reporter, mRNA; actives raise or lower the signal
Summary of the method: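 Cells: HepG2, transiently transfected reporter units under cis promoter control. Exposure: 24 h. Detection: reporter mRNA via RT-PCR/CE fluorescence; bidirectional fitting, DMSO-referenced.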

Measured: AC50

CC(C)OC(=O)Nc1ccccc1
active: [10] 100 µM
inactive: all other assays above

CC(C)(C)CC(C)(C)c1ccc(O)cc1
active: [1] 8.06 µM | [4] 0.932 nM and 20.1 µM | [10] 3.34 µM [middle of 4 runs]
inactive: [1] | [2] | [3] | [4] | [5] | [6] | [7]

Cc1cc(Cl)ccc1O[C@H](C)C(=O)O
inactive: all assays above

COc1cc(OC)nc(NC(=O)NS(=O)(=O)c2ncccc2C(=O)N(C)C)n1
inactive: all assays above

COP(=S)(OC)Oc1ccc(S(=O)(=O)N(C)C)cc1
active: [7] 69 µM | [10] 26.8 µM
inactive: all other assays above

COP(=S)(OC)Oc1ccc(Sc2ccc(OP(=S)(OC)OC)cc2)cc1
inactive: [1] | [2] | [3] | [5]
active: [4] 39.3 µM | [6] 27 µM | [7] 57.7 µM | [8] 8.08 µM | [9] 49.2 µM | [10] 2.83 µM

Cl/C=C\C[N+]12CN3CN(CN(C3)C1)C2
active: [1] 100 µM | [6] 158 µM | [10] 45.2 µM
inactive: all other assays above

C1CCC(NC2CCCCC2)CC1
active: [10] 16.7 µM
inactive: all other assays above

O=C(O)C(F)(F)C(F)(F)C(F)(F)C(F)(F)C(F)(F)C(F)(F)C(F)(F)C(F)(F)C(F)(F)C(F)(F)F
active: [1] 44.5 µM and 20.1 µM | [2] 160 µM | [3] 76.2 µM | [6] 14.9 µM | [7] 23.2 µM and 15.5 µM | [8] 70.8 µM | [9] 30.8 µM | [10] 62 µM
inactive: [2] | [3] | [6] | [8] | [9] | [10]

CC(C)(c1ccccc1)c1ccc(O)c(C(C)(C)c2ccccc2)c1
active: [4] 11.1 µM | [6] 17.9 µM | [7] 13.3 µM | [8] 0.42 µM | [9] 12.7 µM | [10] 0.156 µM
inactive: [1] | [2] | [3] | [5]

COc1cc(-c2ccc(N)c(OC)c2)ccc1N
active: [1] 53.6 µM | [7] 49.7 µM and 57.9 µM | [8] 29.2 µM | [9] 19.9 µM | [10] 25.2 µM
inactive: [1] | [2] | [3] | [5] | [6] | [8] | [9] | [10]

COc1ccc(C=O)cc1OC
active: [10] 32 µM
inactive: all other assays above

CC1(C)Cc2cccc(O)c2O1
active: [10] 7.98 µM
inactive: all other assays above

O=C(O)C(Cl)(Cl)Cl
active: [10] 71.7 µM
inactive: [1] | [2] | [3] | [4] | [5] | [6] | [7] | [8] | [9] | [10]

CNC(=O)O/N=C/C(C)(C)S(C)=O (centres undefined)
active: [6] 154 µM
inactive: all other assays above

CCOP(=S)(OCC)Oc1ccc(S(C)=O)cc1 (centres undefined)
active: [10] 15.9 µM
inactive: all other assays above

C=C(C)C(=O)[O][Sn]([CH2]CCC)([CH2]CCC)[CH2]CCC
active: [1] 0.612 µM | [5] 0.656 µM | [6] 0.68 µM | [7] 0.412 µM | [9] 0.514 µM
inactive: all other assays above

O=C1C2(Cl)C3(Cl)C4(Cl)C(Cl)(Cl)C5(Cl)C3(Cl)C1(Cl)C5(Cl)C24Cl (centres undefined)
inactive: [1] | [2] | [3] | [6] | [7] | [8] | [9]
active: [1] 15.1 µM | [6] 16.7 µM | [7] 3.57 µM and 16.2 µM | [8] 16 µM | [9] 15.7 µM

O=[N+]([O-])c1ccc(O)c([N+](=O)[O-])c1
not listed: [9]
inactive: all other assays above

CC(C)(OO)c1ccccc1
inactive: all assays above

CCN(CC)C(=O)Cl
inactive: all assays above
